Changes are numbered by the printed parent chain. Whole data set: some 24,000 sequences, median “enrichment r” near 0.99, cut for the highest 2% near 3.7. The full list was thinned out, with the highest values kept by preference.
T1: UNK ZnF1-3 (human, UniProt Q9C0B0 31-174)
T1 sequence: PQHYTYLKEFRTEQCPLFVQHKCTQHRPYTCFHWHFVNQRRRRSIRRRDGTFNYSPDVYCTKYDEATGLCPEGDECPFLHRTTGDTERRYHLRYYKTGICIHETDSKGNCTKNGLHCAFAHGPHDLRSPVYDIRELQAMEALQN

B1: chr4:86222814:86222815:+_ENSMUSG00000070934_ENSMUST00000091064|mus_mus|FALSE|FALSE (ssRNA)
RNA: GGGAGUUCUACAGUCCGACGAUCGAAUAUUAAAGACAAAUGAUGCAAAAAAAAAAAAAACACCGUAAUUCAGCAUUUUACUAAAGAGCAUUUGGCAUUAUUUCAACGCAUGAGGAGGCUGUGCUUGGGCCCAUCUACUCUUUCCAACAGAGGAUUGAGCAUCA
B2: chr6:40197388:40197389:+_ENSMUSG00000057716_ENSMUST00000061740|mus_mus|mus_mus_mus_hu_False|68_78 (ssRNA)
RNA: GGGAGUUCUACAGUCCGACGAUCGAGACACUGGGGUGGAUUUAUUCCACCUCUGUUUGCUAGCCUCUAAGAUAGAUUGUUAUUUUGGGAUUCAUGGCCUUGAAUAUCAAGAGGGAAAGGAAGAGGAUGGAAAGAGUCAAGAGUCAACAGAGGAUUGAGCAUCA
B3: 52238803_52238923_934_CDS_ENSG00000023330_ENST00000469224|human|control|control (ssRNA)
RNA: GGGAGUUCUACAGUCCGACGAUCCCCACACACCCGUGGGUGGCGACUCAUUCCUAGGUAGUCAUUACUGCACCAGACUGACACUUGCUUUUUGGUGAUGAGGGAGUCUGAAUAGUCAUCUGCCAUGGGGAAGAUGUGUGCUCGCAACAGAGGAUUGAGCAUCA
B4: 14029136_14029256_1416_CDS_ENSG00000175595_ENST00000311895|human|control|control (ssRNA)
RNA: GGGAGUUCUACAGUCCGACGAUCUUUUUUCUUUUUGAGGGUUCUUUCUUUGGUAGAAGCCCGUUCUUUGUUUUGGGGGUCUUUAGGUCUUUUGUGAGAUUUCCUAAUUCUCUUUGAACUGUCUUCCUUCCUAAAUUUCAUCCACAACAGAGGAUUGAGCAUCA
B5: 80201405_80202562_482_3pUTR_ENSMUSG00000017421_ENSMUST00000017567|mouse|control|control (ssRNA)
RNA: GGGAGUUCUACAGUCCGACGAUCCUGUGGCUGAAAGGAAGUUGAGGCUGCAGAUUCAUCAUCAUCAUAUUCAUCAGAAUCAUCUUGUUGUUUCUUUUUCUGACUCUCUUGUGUUUUCUGUUCAAGAAGUCGCCGUCUUUCAUCCAACAGAGGAUUGAGCAUCA
B6: chr19:7991675:7991676:-_ENSG00000104980_ENST00000595831|hu_mus|motif|central (ssRNA)
RNA: GGGAGUUCUACAGUCCGACGAUCAUGUACAGGAAGUAAGAGCACUGAUUUAAAAACAAAAACAAAACAAAACAAAAGGACCGGAAGUGGCUUGGAAGGCAAUGCCAGUGGACUACUUAGAACAGCAGGCCAGGCCUCACCCGACAACAGAGGAUUGAGCAUCA
B7: chr5:136386232:136386233:-_ENSMUSG00000051391_ENSMUST00000055808|mus_hu|FALSE|FALSE (ssRNA)
RNA: GGGAGUUCUACAGUCCGACGAUCAAGUACACAAUCGAUGGCUUGAUGUUACAUAUGGCUGUAAUGUAGAAAUACUGUAAACUGCAAUUUAGUGUUAAUACUGUCAACUAAUCAGAGACUUCGGAAAACUGGCAAGGCCUAAACCAACAGAGGAUUGAGCAUCA
B8: chr6:30692278:30692279:+_ENSG00000196230_ENST00000327892|hu_hu|FALSE|FALSE (ssRNA)
RNA: GGGAGUUCUACAGUCCGACGAUCCCAGAGUGGAAAGAGAGAGGAGACAUUCAACAAACAAGUAUUUAUUGAGCGCCUACUAUGUGCCAGGCACUGUUCUAGACCCCCCCCAGAAGAAAAAACAAAAAACAAGAUAGAGGCAGCCAACAGAGGAUUGAGCAUCA
B9: chr19:7991675:7991676:-_ENSG00000104980_ENST00000595831|hu_mus|FALSE|FALSE (ssRNA)
RNA: B6 RNA with G82U, G83A
B10: chr4:95690885:95690886:+_ENSMUSG00000028572_ENSMUST00000156910|mus_mus|mus_mus_mus_hu_False|1_8 (ssRNA)
RNA: GGGAGUUCUACAGUCCGACGAUCUUUAGAAAAUGUUAAAUACCAUGCUAAAAUAUUUUCAAAGGCUUAUUUUAUUUUACCAGAAGUCACAGGCAAGCAGACACUACAAGAAUAUAUGAAAAUGAAACAACAGUGUAAAAUGUACAACAGAGGAUUGAGCAUCA
B11: chr19:37063429:37063430:+_ENSMUSG00000040565_ENSMUST00000099494|mus_mus|FALSE|FALSE (ssRNA)
RNA: GGGAGUUCUACAGUCCGACGAUCCAUAGCAUCCCAAAGAUGUGGCAACUUCACUGCCAUUUCAGCACCAAAAUGCUUCACUAUAGUUGUUAAGGCAAAUUCAGCUCCUCUCCGCUGUACCAGGUAAGGCUUCUGACCCUCAUCCAACAGAGGAUUGAGCAUCA
B12: chr14:79828021:79828022:+_ENSMUSG00000043881_ENSMUST00000061222|mus_mus|motif|central (ssRNA)
RNA: GGGAGUUCUACAGUCCGACGAUCAGGAUCAUAGCAGAGCAUGCGCUUACUGUUGACAGCGUAAAGAUAAUUCUGAACCACGGUUAGUUCAAAUGAAUAAAAGGAAUGUGGUACAGGAGCCACCAAUGCCCAUUGGUUCCUCUGCAACAGAGGAUUGAGCAUCA
B13: chr3:49547525:49547526:-_ENSMUSG00000037892_ENSMUST00000035931|mus_hu|FALSE|FALSE (ssRNA)
RNA: GGGAGUUCUACAGUCCGACGAUCGUUCUUAUACUAAAAAUAAAAGCAAAAAUAUGAGAUCAUGCACUGGAGACAAAAGCUAAAAAUGAAUAGUUAUAACAAAGAAAGACAAUAUUCCAAAAGAUUAAAAUGUUCAAGUAUUGUCAACAGAGGAUUGAGCAUCA
B14: chr1:154935262:154935263:-_ENSG00000160691_ENST00000448116|hu_hu|FALSE|FALSE (ssRNA)
RNA: GGGAGUUCUACAGUCCGACGAUCAUUUUGUGCUCAAGAAUAAGCAAUGGAAAAGAAAAUAGGAAAGUAAGUCUACAGCCCUAAAAUAUAUGCAUAUAAAACUUUAAAAGAAUGCAGUUCCAACUCUACAGAUGGUAUGUGGGGCAACAGAGGAUUGAGCAUCA
B15: chr3:49547525:49547526:-_ENSMUSG00000037892_ENSMUST00000035931|mus_hu|motif|central (ssRNA)
RNA: B13 RNA with U80G, A81G
B16: chr11:87794696:87794697:-_ENSMUSG00000020483_ENSMUST00000020775|mus_hu|motif|central (ssRNA)
RNA: GGGAGUUCUACAGUCCGACGAUCGCCUUUUAUUUUGUAUAGGGAAAGAAAGAGAAAAGGGAGAGGUGGGAGAGAUUUCCGGGUGCAAUACAACCAAAAAAUAUUUUUAAAGUCUUGAAAAAUAAACAUAAAGCAGCCUUCUUCCAACAGAGGAUUGAGCAUCA
B17: chr1:154935262:154935263:-_ENSG00000160691_ENST00000448116|hu_hu|motif|central (ssRNA)
RNA: B14 RNA with U81G, A82G
B18: chr4:21667751:21667752:+_ENSMUSG00000028252_ENSMUST00000108240|mus_mus|motif|central (ssRNA)
RNA: GGGAGUUCUACAGUCCGACGAUCUUCUAGUAUAUGAUUCAUCCUGUAAGGAAAUUCCUUUGGAAAAGCAUAUGAAAAUCGGGUUUUUAAUACAGAAGUAGUAGCAGCAAUCAAUCUUGUAUUUGAGACAACACCAAAUUCCUCCAACAGAGGAUUGAGCAUCA
B19: chr3:49547525:49547526:-_ENSMUSG00000037892_ENSMUST00000035931|mus_mus|motif|central (ssRNA)
RNA: GGGAGUUCUACAGUCCGACGAUCGUUCAUAUGCUAAAAAUACAAGCAAAACUGUGAUAGCAUGCACAAGAGACAAAAGCGGAAGGUGAAUAAUUAUAGCCAAAAAAAGAGAGACAAUGCAGUCGAUACAAAUGUUCAAGUAUGCAACAGAGGAUUGAGCAUCA
B20: chr9:90322654:90322655:+_ENSG00000196730_ENST00000408954|hu_hu|FALSE|FALSE (ssRNA)
RNA: GGGAGUUCUACAGUCCGACGAUCAAAGAAAAGCGUAUAAGAAAUACACAUUUUGGAUAAAUAUGCACUUUUCUUUUUUAAAGGACAAUCAAUAUAGUAGUUAAAAAAAAUGUCAUUGAAAAGUUAGGAAUUCCAGCAAAAUUACAACAGAGGAUUGAGCAUCA
B21: chr1:163112212:163112213:-_ENSG00000143248_ENST00000313961|hu_hu|hu_hu_hu_mus_False|1_18 (ssRNA)
RNA: GGGAGUUCUACAGUCCGACGAUCUUUUAUUAUCAGUAAGAGUGAGUUACAUACUAGGCAAAGUAUUGGAUACAAUAAUCAGGAAACAAACACUAUUGGUCCAGAAUUUAAAACUUUUGGGAUAAAUUGCUGGCACAGGAUUUACAACAGAGGAUUGAGCAUCA
B22: chr20:5919097:5919098:-_ENSG00000089195_ENST00000203001|hu_hu|FALSE|FALSE (ssRNA)
RNA: GGGAGUUCUACAGUCCGACGAUCGUUCUUAUUCUUGGGAUAUGAAAAAACAAGUAGUAAUGGCAUUUAAAGUUUAAUUACUAACUGUAUAAUGCCUGAGAACAAAAUUCAGAGCAAUUCUCAAAAGGGUUAAGAGUCAGACUCCAACAGAGGAUUGAGCAUCA

Biological target: T1, UNK ZnF1-3
Assay: nsRBNS (natural sequence RNA bind-n-seq); RBNS binding buffer (assumed for nsRBNS): 25 mM Tris pH 7.5, 150 mM KCl, 3 mM MgCl2, 0.01% Triton X-100, 500 ug/ml BSA, 20 U/ml SUPERase-In, 4 C; UNK is unkempt and MSI1 is Musashi-1; names of the RNAs are library labels; protein concentration not given here; high values mean tight binding

Q: How did the binding signal turn out when B1 was run?
A: 1.67 enrichment R

Q: B2 was tested. Which binding signal did it give?
A: 1.33 enrichment R

Q: With B3 as the binder, how does the binding signal read?
A: 1.04 enrichment R

Q: For B4, which binding signal is on record?
A: 0.174 enrichment R

Q: With B5 as the binder, how does the binding signal read?
A: 0.524 enrichment R

Q: With B6 as the binder, how does the binding signal read?
A: 5.15 enrichment R

Q: For B7, which binding signal is on record?
A: 1.26 enrichment R

Q: B8 was tested. Which binding signal did it give?
A: 2.28 enrichment R

Q: For B9, which binding signal is on record?
A: 5.35 enrichment R

Q: For B10, which binding signal is on record?
A: 1.97 enrichment R

Q: B11 was tested. Which binding signal did it give?
A: 0.992 enrichment R

Q: Which binding signal does the source give for B12 here?
A: 1.02 enrichment R

Q: With B13 as the binder, how does the binding signal read?
A: 4.56 enrichment R

Q: For B14, which binding signal is on record?
A: 3.55 enrichment R

Q: How did the binding signal turn out when B15 was run?
A: 3.95 enrichment R

Q: Which binding signal does the source give for B16 here?
A: 3.42 enrichment R

Q: B17 was tested. Which binding signal did it give?
A: 3.69 enrichment R

Q: For B18, which binding signal is on record?
A: 0.985 enrichment R

Q: With B19 as the binder, how does the binding signal read?
A: 1.91 enrichment R

Q: With B20 as the binder, how does the binding signal read?
A: 8.3 enrichment R

Q: With B21 as the binder, how does the binding signal read?
A: 1.27 enrichment R

Q: Which binding signal does the source give for B22 here?
A: 0.585 enrichment R

From publication PMC12136788
